# From PubChem
# IDE cell inh: inhibits human insulin-degrading enzyme in HEK cells; P14735; FAbetaB cleavage, fluorescence polarization; inhibition, % at 5.59 µM; 320,000 compounds, 0.41% hits;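 active means percent inhibition above the average of all tested compounds plus 3 SD, set per screening campaign, cut at about 16% in these data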;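 further: IDE supplied by intact live HEK cells; FP after avidin binding of uncleaved biotin substrate so inhibition keeps polarization high; 0% = DMSO wells and 100% = 60 µM reference IDE inhibitor Ii1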
# CRFBP-R2 block: blocks CRF-induced signaling of the CRF-BP/CRF-R2 complex; HEK293 CRF-R2/CRF-BP, CRF-induced calcium fluorescence; inhibition, % at 11.8 µM; 350,000 compounds, 0.59% hits; AID 588475;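 active means inhibition of the ligand-induced calcium signal above about 50% at the single tested concentration, limit read from the data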
# IDE cell activ: boosts human insulin-degrading enzyme activity in HEK cells; activation, % at 5.96 µM; 340,000 compounds, 0.073% hits; FAbeta-B cleavage, fluorescence polarization; 0% vehicle, 100% cell-free pure enzyme wells; P14735;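 active means activation above the mean of all tested compounds plus 3 SD, set per screening campaign, cut at about 17% in these data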
# Myeloid diff 2: myeloid differentiation induction; 360,000 compounds, 1% hits; calls only at 10 µM; ER-HoxA9 myeloid progenitors, lysozyme-GFP differentiation, flow cytometry;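 active means normalized GFP-positive differentiation at or above the plate's own cutoff, the solvent-only control mean plus 3 SD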;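 further: cells exposed to compound for four days before flow analysis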
# CRFBP-R2 agonist: agonists of human CRF-binding protein/CRF-R2 receptor complex; HEK293 CRF-R2/CRF-BP, calcium dye fluorescence (FLIPR); percent of saturating CRF peptide response; activation, % at 13.2 µM; 350,000 compounds, 0.46% hits; AID 588473;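 active means activation of at least 50%, plus an integration ratio under a set limit after plate pattern correction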;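 further: plate controls were neutral control wells without compound for no effect and CRF at EC100 for full effect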
# TPT1 inh: inhibitors of Candida albicans tRNA 2'-phosphotransferase TPT1 | recombinant caTPT1, FP RNA substrate dephosphorylation | inhibition, % at 5 µM | 300,000 compounds, 0.81% hits | AID 1962;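 active means inhibition above the mean of all tested compounds plus 3 SD, set per screening campaign, cut at about 24% in these data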;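 further: plate controls were DMSO alone for no effect and ferristatin control at 100 nM for full effect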
# Myeloid diff CP1: myeloid differentiation induction; ER-HoxA9 myeloid progenitors, GFP/Mac1 double-positive flow; calls only; shares compounds with Myeloid diff 2; 2,300 compounds, 2% hits; AID 651706;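 active means share of green or green-and-red cells above 9 and 9% in run 1 or 4 and 3% in run 2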
# GFP autofluor: compound fluorescence in myeloid differentiation counter-screen; shares compounds with Myeloid diff 2; ER-HoxA9 myeloid progenitors, no estrogen, GFP autofluorescence flow cytometry; vehicle wells 0%, positive control 100%; fluorescence response, % (no concentration beside the values); 2,300 compounds, 7.4% hits; AID 651707;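 active means over 5% cells positive for green fluorescent reporter, or over 2% positive for both it and APC stain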;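 further: range taken on the double positive population between DMSO and positive control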
# Numbers without * were called inactive; i = inactive; ? = inconclusive; nt = not tested or not shown; + = active, no number. Rows were chosen to be rich in hits. Some 2.6% of all compounds tested hit in one or more screens of this group.
SMILES,IDE cell inh,CRFBP-R2 block,IDE cell activ,Myeloid diff 2,CRFBP-R2 agonist,TPT1 inh,Myeloid diff CP1,GFP autofluor
COc1ccc(Cn2nnnc2CN2CCc3ccccc32)cc1,-5,9,0,+,-2,3,i,3
COc1ccc(C)cc1S(=O)(=O)n1c([N+](=O)[O-])cnc1C,-2,7,1,i,-1,1,nt,nt
C#CCOCCOCCOCCNc1nc(N2CCN(C(=O)[C@H](CCCCN)n3cc([C@@H](N)CO)nn3)CC2)nc(N2CCN(C(=O)[C@H](CCCCN)n3cc([C@@H](N)CC(C)C)nn3)CC2)n1,-1,-9,2,i,-1,nt,nt,nt
C(=N\N(c1ccccc1)c1ccccc1)/c1ccc(N2CCOCC2)s1,0,0,5,+,-2,9,i,0
COC(=O)c1cc(-c2c(-c3cc(OC)c(OC)c(OC)c3)noc2C)cc([N+](=O)[O-])c1,-5,12,4,i,-2,1,i,0
CCCCNC(=S)NNC(=O)c1csc(C)c1,10,22,-1,i,-4,0,i,0
O=C(NC1CC(=O)N(c2ccccc2)C1)C1CC1 (stereo not given),3,-20,5,i,3,0,nt,nt
COc1ccc(CNCc2cc(Cl)ccc2O)cc1,-2,-19,4,i,5,2,i,0
O=C(CCc1ccccc1)N/N=C/c1cc(Br)ccc1O,0,-36,3,i,-1,-1,i,0
Cc1ccc(NC(=O)c2ccc(C(=O)c3ccccc3)cc2)nc1,4,7,2,i,0,-4,nt,nt
CCC(C)NC(=O)Cn1cnc2sc(C)c(S(=O)(=O)N3CCN(c4ccccc4OC)CC3)c2c1=O (stereo not given),-1,-8,5,i,-1,1,nt,nt
CCOC(=O)[C@H]1[C@H]2COc3cc(OC)ccc3[C@@H]2N2C(=O)CN(CCc3c[nH]c4ccccc34)C(=O)[C@@]12C,5,-16,3,i,2,nt,i,0
COc1ccccc1NC(=O)CCc1nnc2ccc(N3CCN(C)CC3)nn12,2,6,0,i,1,0,nt,nt
COc1cc(/C=N\Nc2ccc([N+](=O)[O-])cc2)ccc1OCC(=O)Nc1ccc(C)c(C)c1,nt,-11,-3,i,-1,nt,i,0
COc1ccc(CN2CC[C@H]3C=CC[C@@H](C(=O)Nc4ccc(Cl)c(C(F)(F)F)c4)[C@H]3C2=O)cc1OC,2,7,-2,i,-2,-1,i,0
CC/C(=N/NC(=O)c1ccc2c(c1)OCO2)c1ccccc1O,-1,-5,6,i,-1,-2,i,0
CCOC(=O)N1CCN(C(=O)CCNS(=O)(=O)c2ccccc2)CC1,-5,-1,1,i,0,1,nt,nt
O=C(CSc1nnc(-c2ccccc2F)n1C1CC1)NCc1ccco1,-1,0,3,i,2,nt,nt,nt
C=CC[C@@H](CC(=O)OC(C)(C)C)C(=O)OC[C@H]1CCCN1C(=O)[C@@H](CC=C)CC(=O)N(CCO)Cc1ccccc1,0,6,5,i,2,nt,nt,nt
O=C(NC1CCCCC1)C(c1ccco1)N(CCc1ccccc1)C(=O)C(F)(F)F (stereo not given),5,-36,-5,i,11,-7,i,0
COc1ccc(-c2nc(N)ncc2Oc2ccccc2Br)c(O)c1,-1,-48,-5,+,3,-6,i,0
COc1cc(C(=O)Nc2ccc3c(c2)CCCN3C(=O)c2ccco2)c([N+](=O)[O-])cc1OC,-2,14,6,i,-3,-2,nt,nt
COc1cc(CC(=O)OCC(=O)NCc2ccco2)cc(OC)c1OC,4,-20,2,+,0,nt,i,0
COc1ccc(CCN2C(=O)CS/C2=N\NC(=O)c2ccc(C(C)(C)C)cc2)cc1OC,2,22,2,i,-4,3,i,0
COCCCn1c(SCC(=O)OC2CCCCC2)nnc1-c1cccs1,6,0,4,i,-3,0,i,0
SMILES,IDE cell inh,CRFBP-R2 block,IDE cell activ,Myeloid diff 2,CRFBP-R2 agonist,TPT1 inh,Myeloid diff CP1,GFP autofluor
C[C@@H]1CN([C@@H](C)CO)C(=O)CCCn2nncc2CO[C@H]1CN(C)S(=O)(=O)c1ccc2ccccc2c1,nt,-5,nt,i,0,nt,i,0
CN1/C(=C\C(=O)CSc2nnc(NCc3ccccc3)s2)C(C)(C)c2ccccc21,5,-15,1,i,0,10,nt,nt
O=C(/C=C/c1ccc([N+](=O)[O-])s1)N1CCCCC1,-4,0,3,?,0,0,nt,nt
Cn1c(C(=O)NCCN2CCOCC2)cc2c(=O)n(C)c3ccccc3c21,3,13,6,i,-3,-2,i,4
Cc1ccc(Cn2c(=O)n(Cc3ccco3)c(=O)c3ccccc32)cc1,1,-9,-2,i,2,3,i,0
CC1=Nc2cc(C(=O)NCC3CCCO3)ccc2Sc2ccc(Br)cc21 (stereo not given),3,-1,3,i,0,0,i,1
Cc1cccc(NC(=S)N(C)C2CCCCC2)c1,0,8,1,i,-2,5,i,0
c1ccc(Nc2c(-c3ccco3)nc3ccccn23)cc1,0,-24,3,i,0,-1,nt,nt
N#C/C(=C\c1cc(Cl)c(OCc2ccc(Cl)cc2)c(Cl)c1)C(N)=O,7,nt,nt,nt,nt,1,nt,nt
CCCCc1ccc(NC(=O)C(=O)NCCN2CCN(C(=O)c3ccc([N+](=O)[O-])cc3)CC2)cc1,8,-6,2,i,-1,-2,nt,nt
CCc1cccc(CC)c1NC(=O)COC(=O)CC1c2ccccc2CCN1S(=O)(=O)c1ccc(F)cc1 (stereo not given),-2,15,0,i,0,-2,nt,nt
COc1ccc(N2CCN(C(=O)CSc3nnc(CNc4ccccc4)o3)CC2)cc1,9,2,7,i,0,2,i,1
COc1ccc(/C=N/n2c(C)nc3sc(C)c(C)c3c2=O)cc1,8,9,nt,i,-3,-7,nt,nt
Cc1ccc(C(=O)CCC(=O)OCC(=O)Nc2ccccc2SCC#N)cc1,2,-8,-3,+,7,nt,i,89*
O=C(O)c1ccc(-n2ncc3c2/C(=C\c2cccc([N+](=O)[O-])c2)CC3)cc1,nt,38,0,i,-4,nt,nt,nt
CCCCNC(=O)C(=O)N/N=C/c1ccc(OCc2ccccc2)cc1,2,-4,-3,i,1,0,nt,nt
CN(CCOc1ccc(Cl)c(Cl)c1)Cc1ccccc1,0,-16,4,i,0,-2,nt,nt
